Our source for the growth values is PubChem BioAssay (NCI).

Test systems include SK-MEL-2 melanoma; EKVX NSCLC; SN12C renal; TK-10 renal; ACHN renal; CAKI-1 renal; A498 renal; CCRF-CEM leukemia; MOLT-4 leukemia; SR leukemia; RPMI-8226 leukemia; OVCAR-8 ovarian; OVCAR-5 ovarian; OVCAR-4 ovarian; SK-OV-3 ovarian; IGROV1 ovarian; OVCAR-3 ovarian; HS 578T breast; NCI/ADR-RES ovarian.
Experiment in all cases: NCI-60 one-dose screen, 48 h (100 = growth as untreated, 0 = no growth, -100 = all killed)
Conditions in all cases: 10 µM unless noted

This is part of a sample that, as a whole, favours compounds with a hit. Of some 83,000 tested, about 20% had one in any assay.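 48-hour exposure, single concentration, 96-well plates; percent growth endpoint where 0 means no net growth. Active: below 10.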 Values without a mark were called inactive. Active and inactive are the calls of the source.

In the case of `O=C(Nc1cc(Cl)ccc1O)c1cccc(Nc2ccnc(C(F)(F)F)c2)c1`, the growth in the assay with SK-MEL-2 melanoma was 56.2%; in the assay with EKVX NSCLC it was 9.67% (active); in the assay with SN12C renal it was 35%; with TK-10 renal, 46.6%; in the assay on ACHN renal it was 27.2%; in the assay with CAKI-1 renal, -2.35% (active). Besides, the growth is 45.3% in the assay on A498 renal; 8.35% (active) in the assay with CCRF-CEM leukemia; -41.2% (active) with MOLT-4 leukemia; 25% with SR leukemia; 3.8% (active) in the assay with RPMI-8226 leukemia; 39.4% with OVCAR-8 ovarian. Moreover, the growth was 77.8% with OVCAR-5 ovarian; 33.8% in the assay on OVCAR-4 ovarian; 56.4% with SK-OV-3 ovarian; 75.7% with IGROV1 ovarian; 53.4% in the assay on OVCAR-3 ovarian; 60.4% in the assay with HS 578T breast. Besides, the growth in the assay on NCI/ADR-RES ovarian is 15.2%.

In the case of `Cc1ccc(/C=C/C(=O)c2ccc(-n3cc(CN4CCN(c5cc6c(cc5F)c(=O)c(C(=O)O)cn6C5CC5)CC4)nn3)cc2)cc1`, the growth in the assay on SK-MEL-2 melanoma was 95.5%; in the assay on EKVX NSCLC, 96%; in the assay with SN12C renal it was 67.7%; with TK-10 renal, 104%; in the assay with ACHN renal, 89.8%; in the assay with CAKI-1 renal, 69.8%. Besides, the growth was 64.5% in the assay on A498 renal; 84.3% with CCRF-CEM leukemia; 86% in the assay with MOLT-4 leukemia; 63.2% in the assay with SR leukemia; 44.3% with RPMI-8226 leukemia; 62.5% with OVCAR-8 ovarian. For the same compound, the growth in the assay with OVCAR-5 ovarian was 109%; in the assay with OVCAR-4 ovarian, 94.8%; with SK-OV-3 ovarian it was 84.7%; in the assay on IGROV1 ovarian, 69.9%; in the assay on OVCAR-3 ovarian, 96%; in the assay with HS 578T breast it was 80.5%. Moreover, the growth with NCI/ADR-RES ovarian is 103%.

Regarding `O=C1/C(=C/c2ccccc2F)CN(C(=O)C(Cl)Cl)C/C1=C\c1ccccc1F`, the growth with SK-MEL-2 melanoma is -2.69% (active); in the assay on EKVX NSCLC, -8.07% (active); with SN12C renal it was -79.9% (active); with TK-10 renal it was -39.7% (active); in the assay with ACHN renal, -100% (active); in the assay with CAKI-1 renal it was -43.2% (active). The growth in the assay with A498 renal was -62.5% (active); with CCRF-CEM leukemia it was 1.7% (active); in the assay with MOLT-4 leukemia, -10.7% (active); in the assay with RPMI-8226 leukemia, -27.7% (active); in the assay with OVCAR-8 ovarian, 2.66% (active); in the assay on OVCAR-5 ovarian, -41.6% (active). The growth in the assay on OVCAR-4 ovarian was 14.9%; in the assay with SK-OV-3 ovarian it was 32.4%; with IGROV1 ovarian, -36.9% (active); with OVCAR-3 ovarian, -94% (active); with HS 578T breast it was 4.55% (active); in the assay with NCI/ADR-RES ovarian, 5.18% (active).

Regarding `O=C(Nc1ccccc1O)c1ccc(CNC(=O)c2ccsc2Nc2ccnc(C(F)(F)F)c2)cc1`, the growth in the assay on SK-MEL-2 melanoma is -20.9% (active); in the assay on EKVX NSCLC, 37.8%; in the assay on SN12C renal it was 45.9%; with TK-10 renal, -13.7% (active); in the assay with ACHN renal it was 20.2%; with CAKI-1 renal it was 9.72% (active). Also, the growth was -14.5% (active) with A498 renal; 5.36% (active) in the assay with CCRF-CEM leukemia; 4.64% (active) with MOLT-4 leukemia; 22% with SR leukemia; -1.09% (active) in the assay on RPMI-8226 leukemia; 18.4% with OVCAR-8 ovarian. Further, the growth is 44.3% in the assay with OVCAR-5 ovarian; 47.3% in the assay on OVCAR-4 ovarian; 49.1% with SK-OV-3 ovarian; 31.9% in the assay on IGROV1 ovarian; 21.6% in the assay with OVCAR-3 ovarian; 4.47% (active) in the assay on HS 578T breast. Besides, the growth in the assay with NCI/ADR-RES ovarian was 8.13% (active).

For `COc1ccc(N2CCC(=S)NC2=S)cc1`, the growth with SK-MEL-2 melanoma is 115%; in the assay on EKVX NSCLC it was 104%; in the assay with SN12C renal, 98%; in the assay with TK-10 renal it was 96%; in the assay on ACHN renal, 104%; in the assay with CAKI-1 renal, 85%. Further, the growth in the assay with A498 renal was 108%; in the assay with CCRF-CEM leukemia, 102%; in the assay with MOLT-4 leukemia, 98.9%; with SR leukemia, 112%; with RPMI-8226 leukemia it was 103%; in the assay on OVCAR-8 ovarian it was 99.1%. Besides, the growth in the assay on OVCAR-5 ovarian is 104%; in the assay with OVCAR-4 ovarian, 90.1%; in the assay on SK-OV-3 ovarian it was 116%; with IGROV1 ovarian, 105%; with OVCAR-3 ovarian it was 103%; in the assay on HS 578T breast, 105%. In addition, the growth in the assay with NCI/ADR-RES ovarian is 103%.

Regarding `N[C@H]1CCC[C@@H]1NCCCCN1C(=O)c2cccc3cc([N+](=O)[O-])cc(c23)C1=O`, the growth with SK-MEL-2 melanoma is 84.2%; in the assay with EKVX NSCLC, 73.2%; with SN12C renal, 29.7%; with TK-10 renal, 44.5%; in the assay with ACHN renal, 22.4%; with CAKI-1 renal, 94.3%. In addition, the growth in the assay on A498 renal was 62.6%; in the assay with CCRF-CEM leukemia, 2.24% (active); in the assay on MOLT-4 leukemia, 0.264% (active); in the assay on SR leukemia, -6.77% (active); in the assay with RPMI-8226 leukemia it was 58.3%; in the assay on OVCAR-8 ovarian, 37.1%. In addition, the growth is 73.6% in the assay with OVCAR-5 ovarian; 44.5% in the assay with OVCAR-4 ovarian; 42.1% in the assay on SK-OV-3 ovarian; 34.5% with IGROV1 ovarian; 53% in the assay with OVCAR-3 ovarian; 65.4% with HS 578T breast. In addition, the growth in the assay with NCI/ADR-RES ovarian was 77%.

Turning to `Nc1nc(N)c(N=Nc2ccccc2)c(-c2ccccc2)n1`, the growth in the assay on SK-MEL-2 melanoma was 85.3%; in the assay with EKVX NSCLC, 51.3%; in the assay with SN12C renal, 56%; in the assay on TK-10 renal, 55.1%; in the assay with ACHN renal it was 60.4%; in the assay on CAKI-1 renal, 45.3%. The growth in the assay on A498 renal was 31%; in the assay on CCRF-CEM leukemia, 52.6%; in the assay on MOLT-4 leukemia, 46.6%; with SR leukemia it was 38.7%; in the assay with RPMI-8226 leukemia, 62.5%; in the assay with OVCAR-8 ovarian, 77.5%. Also, the growth is 56.9% with OVCAR-5 ovarian; 66.4% in the assay on OVCAR-4 ovarian; 50.6% in the assay on SK-OV-3 ovarian; 15.3% in the assay with IGROV1 ovarian; 67.2% in the assay with OVCAR-3 ovarian; 3.4% (active) with HS 578T breast. In addition, the growth with NCI/ADR-RES ovarian is 75.1%.

`COc1ccc(C(=O)/C=C/c2ccc(Cl)cc2)cc1S(=O)(=O)Nc1c(N)nc(SC)[nH]c1=O`: the growth in the assay with SK-MEL-2 melanoma is 95.8%; with EKVX NSCLC, 85.2%; in the assay with SN12C renal, 16.8%; in the assay with TK-10 renal, 79.6%; in the assay with ACHN renal it was 82.1%; with CAKI-1 renal it was 68.5%. In addition, the growth in the assay with A498 renal was 80.9%; in the assay on CCRF-CEM leukemia it was 9.03% (active); with MOLT-4 leukemia, 59.8%; with SR leukemia, 9.2% (active); in the assay with RPMI-8226 leukemia, 10%; with OVCAR-8 ovarian, 10.8%. In addition, the growth was 86.3% in the assay on OVCAR-5 ovarian; 66.7% with OVCAR-4 ovarian; 97.4% with SK-OV-3 ovarian; 40.1% in the assay on IGROV1 ovarian; 10.1% with OVCAR-3 ovarian; 81.4% with HS 578T breast. In addition, the growth in the assay with NCI/ADR-RES ovarian was 97.5%.

On to `CC(=O)c1sc2sc(C(C)=O)c(C)c2c1C`, for which the growth with SK-MEL-2 melanoma is 107%; in the assay on EKVX NSCLC, 42.8%; with SN12C renal, 98%; in the assay on TK-10 renal, 74.9%; in the assay on ACHN renal, 98.9%; in the assay with CAKI-1 renal it was 86.4%. For the same compound, the growth in the assay on A498 renal was -82.4% (active); in the assay on CCRF-CEM leukemia, 63.6%; in the assay on MOLT-4 leukemia it was 85.5%; with SR leukemia it was 75.6%; with RPMI-8226 leukemia it was 66.7%; in the assay on OVCAR-8 ovarian, 84%. Moreover, the growth with OVCAR-5 ovarian is 93.2%; in the assay with OVCAR-4 ovarian, 108%; with SK-OV-3 ovarian, 81.2%; in the assay on IGROV1 ovarian, 101%; in the assay on OVCAR-3 ovarian, 110%; in the assay on HS 578T breast, 92%. Also, in the assay on NCI/ADR-RES ovarian, the growth is 95.6%.

On to `COc1ccc2[nH]cc(-c3nc(-c4c[nH]c5c(Cl)nccc45)cs3)c2c1`, for which the growth is 59.3% with SK-MEL-2 melanoma; 62.8% in the assay on EKVX NSCLC; 56.5% in the assay with SN12C renal; 49.6% in the assay with TK-10 renal; 16.1% in the assay with ACHN renal; -15.3% (active) in the assay on A498 renal. Besides, the growth with CCRF-CEM leukemia was 24.7%; in the assay on MOLT-4 leukemia, 41.1%; in the assay with SR leukemia it was 18.1%; in the assay on RPMI-8226 leukemia, 43.5%; with OVCAR-8 ovarian it was 28.9%; in the assay on OVCAR-5 ovarian, 99.9%. The growth in the assay on OVCAR-4 ovarian was 68.6%; in the assay on SK-OV-3 ovarian, 46.9%; with IGROV1 ovarian, 54.7%; with OVCAR-3 ovarian, 75.9%; in the assay on HS 578T breast, 38.7%; with NCI/ADR-RES ovarian, 20.7%.

As to `Cc1nc2cc(O)c(O)cc2cc1Oc1ccc(NC(=O)Nc2ccc(Cl)c(Cl)c2)cc1`, the growth in the assay on SK-MEL-2 melanoma is 77.7%; in the assay with EKVX NSCLC, 98.5%; in the assay on SN12C renal it was 85.6%; with TK-10 renal it was 85.3%; in the assay with ACHN renal, 39%; in the assay on CAKI-1 renal, 27.3%. In addition, the growth with A498 renal is 118%; in the assay with CCRF-CEM leukemia, 19.9%; in the assay on MOLT-4 leukemia it was 12.6%; in the assay with SR leukemia it was 8.95% (active); with RPMI-8226 leukemia, 75.7%; in the assay on OVCAR-8 ovarian, 47.7%. The growth is 122% in the assay on OVCAR-5 ovarian; 67.7% in the assay with OVCAR-4 ovarian; 44.9% with SK-OV-3 ovarian; 67.1% in the assay with IGROV1 ovarian; 67.9% in the assay with OVCAR-3 ovarian; 105% in the assay on HS 578T breast. Also, the growth with NCI/ADR-RES ovarian was 59%.
